The source of these data is the OligoGym collection.

What all share (experiment): pooled miR-30 sensor sort-seq; sequence = guide strand
Common to all, as to details: shRNA

The target of assay [1] is RERG.
Assay [2] deals with RET.
The target of assay [3] is REPS2.
The target of assay [4] is REST.
Assay [5] concerns the target RGS9.
Assay [6] has as its target RNPC3.
The target in assay [7] is RPS6KA5.
Assay [8] has as its target RRP12.
In assay [9] the target is RSF1.
In assay [10] the target is RSPH9.
Also: reference of the scale not given here.

As to TTGCCCTGCACCATCCTCCGGC, in assay [1], the sensor-assay potency score (higher = more potent) was -0.458.

As to TACAATTTGATGACATGTGGGT, the sensor-assay potency score (higher = more potent) in assay [2] is 0.209.

TTTGTTTCCAACCAAGATGAGA had a sensor-assay potency score (higher = more potent) in assay [1] of -1.39.

Take ATTGACATAGTACTCGCGCTGT: the sensor-assay potency score (higher = more potent) in [3] came out at 0.431.

In assay [4], TTGAACTGTAAATATCTGGAGC had a sensor-assay potency score (higher = more potent) of -0.111.

Consider TTCTTGATGAACCTCCTTGAGC, for which the sensor-assay potency score (higher = more potent) in assay [3] was -1.27.

In [3], TTATCCTCATCGTCCATTCTTT showed a sensor-assay potency score (higher = more potent) of -0.725.

In assay [1], TCTTCTGTGCTAACCTGCCTGG gave a sensor-assay potency score (higher = more potent) of -0.541.

For TTCATCTTCATCAATTTCCTGA, in assay [4], the sensor-assay potency score (higher = more potent) was 0.487.

Sequence TTGACATGCGTGGTGGAGCTGC registered a sensor-assay potency score (higher = more potent) in [1] of -0.453.

On to TTGGATATCTTGGAAACCCAGT, for which, in assay [2], the sensor-assay potency score (higher = more potent) is -0.723.

In turn, AACAACTTCATCATCGATGGTT displayed a sensor-assay potency score (higher = more potent) in assay [1] of -0.0718.

In the case of TTTGATCTCATCTAGGATGTTC, in assay [1], the sensor-assay potency score (higher = more potent) worked out at 0.194.

With TTAGACACATTTATTCAGCTGT, the sensor-assay potency score (higher = more potent) in assay [1] amounted to 0.3.

With TATCTTAACAGGTTCCTTCTGG, in assay [4], the sensor-assay potency score (higher = more potent) was 0.123.

TTGTCTGGCCTCTCCATCCGGT: the sensor-assay potency score (higher = more potent) in assay [2] was -0.338.

Take TAGAGTTCCTTCTATTTCCTGT: the sensor-assay potency score (higher = more potent) in assay [1] was determined as 0.463.

TTCCGGTTGAGAACCAGCCTAT yielded a sensor-assay potency score (higher = more potent) in [2] of -0.898.

Sequence TATCTGAACAGGCTCCTTCTGG had a sensor-assay potency score (higher = more potent) in assay [4] of -0.749.

TTTAACTGGAATCCGACCCTGG yielded a sensor-assay potency score (higher = more potent) in assay [2] of 0.235.

Turning to TTGACATAGTACTCGCGCTGTT, the sensor-assay potency score (higher = more potent) in assay [3] was -0.809.

TTTTCTGGTCTGAATTTCCTAC registered a sensor-assay potency score (higher = more potent) in [3] of -0.484.

For TTCTGTGATCTGGTGCAGCGTC, the sensor-assay potency score (higher = more potent) in assay [3] is -0.566.

In the case of TTGGGTCTCCACAACATCGCAG, in assay [2], the sensor-assay potency score (higher = more potent) was -0.15.

As for TTTGCTGTAATCTTTTCCCTTT, in assay [4], the sensor-assay potency score (higher = more potent) was -0.0854.

For the sequence TTGAACTCCACCACGGCGCTGG, the sensor-assay potency score (higher = more potent) in [2] is 0.715.

Consider TTAAGCATATCTGAAAACCAAA, for which the sensor-assay potency score (higher = more potent) in [2] is -1.63.

In assay [2], TAGAGTTTGTTTTCAATCCATG registered a sensor-assay potency score (higher = more potent) of -0.723.

In assay [5], TTGTTTCTTGACTTCATTCGGA gave a sensor-assay potency score (higher = more potent) of 0.389.

On to TTTCTTTTTGATATTTCGCTTG, for which, in assay [5], the sensor-assay potency score (higher = more potent) was -0.178.

On to TTAAATACACTTTCAAAGCTGT, for which the sensor-assay potency score (higher = more potent) in assay [6] amounted to 0.272.

In turn, TTCATCTCGAATGACTGGCTTA registered a sensor-assay potency score (higher = more potent) in assay [7] of 0.378.

TTTTTCTCCATCAACAGTGAAA displayed a sensor-assay potency score (higher = more potent) in assay [7] of -1.03.

As for TTTGTTTGGATCTACTGTGAGA, the sensor-assay potency score (higher = more potent) in assay [7] is -1.04.

As for TTCAACTTAGCTGAGACACCAG, the sensor-assay potency score (higher = more potent) in [8] is -0.063.

On to TCGACTGTCAGGTCACTCCTTC, for which, in [8], the sensor-assay potency score (higher = more potent) is -0.238.

In assay [7], TACACGTCAAACTTCGGTCATG yielded a sensor-assay potency score (higher = more potent) of -0.748.

For TTTCTGGTGCTTGAGCTTCTGG, in [8], the sensor-assay potency score (higher = more potent) is -0.862.

In assay [8], TTGTTGTCATCAGAGCAGCGAA yielded a sensor-assay potency score (higher = more potent) of -1.32.

Sequence TCACTTTTTAATATTCTCCTAG yielded a sensor-assay potency score (higher = more potent) in assay [7] of -0.3.

As to TTGCTCTCTAGGTAGGGCCGGA, the sensor-assay potency score (higher = more potent) in assay [8] is -0.614.

Sequence TTACCAAGGACCATGAACCTGG displayed a sensor-assay potency score (higher = more potent) in [9] of 0.217.

TTGCTGATTATTTTGACTGCAA: in assay [7], the sensor-assay potency score (higher = more potent) amounted to 0.0107.

The sequence TATTCTTTAGCTCAACAGGCTC registered a sensor-assay potency score (higher = more potent) in [10] of -1.09.

In the case of TTGATCATCTTGTTCTTCTATG, the sensor-assay potency score (higher = more potent) in assay [9] is -0.223.

The sequence TTACTTTAGAATTTGTATCTTT returned a sensor-assay potency score (higher = more potent) in [9] of 0.216.

TAGCCATAGTTCTTGGTGCGGG returned a sensor-assay potency score (higher = more potent) in [10] of -0.956.

TAAGGCAACATCCAAATCCTGC returned a sensor-assay potency score (higher = more potent) in assay [9] of -1.12.

For the sequence TTGATCTTCAGAAAAGTCTGGC, in assay [9], the sensor-assay potency score (higher = more potent) stood at 0.121.

Consider TACAGCTGAAACAAGCTTCCTC, for which the sensor-assay potency score (higher = more potent) in assay [7] worked out at 0.279.

Take TGTTCTTCTATGTACATTCTGA: in assay [9], the sensor-assay potency score (higher = more potent) was 0.345.

In assay [7], TTCTCCTAGATATCTCAGCTTG gave a sensor-assay potency score (higher = more potent) of -0.946.

TTTCTGTGAACTCTTCTGCAAA came in with a sensor-assay potency score (higher = more potent) in assay [7] of -1.11.

TTTGAGATTGTCATCAAACTGA registered a sensor-assay potency score (higher = more potent) in assay [9] of 0.222.

On to TTGATCTGGACCACTATTTCTT, for which, in assay [10], the sensor-assay potency score (higher = more potent) was -0.0516.

The sequence TTCTTCATGATTTCCACCGCGC had a sensor-assay potency score (higher = more potent) in assay [7] of 0.302.

In the case of TTTGGGAATGTCATGCTCCAAG, in [10], the sensor-assay potency score (higher = more potent) was -0.888.

In turn, TTGAGATCCATCACTGATCTTG gave a sensor-assay potency score (higher = more potent) in [9] of 0.36.

In the case of TCAACTTAGCTGAGACACCAGA, in assay [8], the sensor-assay potency score (higher = more potent) was -0.378.

Sequence TGCAGCTTCATCTTCTTCCTGC came in with a sensor-assay potency score (higher = more potent) in [8] of 0.0542.
